The record followed here is PubChem BioAssay (NCATS).

Inconclusive results are not listed. A call without a number means that no potency is given here. Calls of active or inactive are those of the source. Calls follow the shape of the dose curve; as a rule, active = well fitted inhibition curve with a large enough effect; inconclusive = small, poorly fitted or top-dose-only effect; inactive = no such curve, though single readings can be large or run the other way.

The nature of this test: Primary qHTS for small molecule stabilizers of the endoplasmic reticulum resident proteome: Secreted ER Calcium Modulated Protein (SERCaMP) assay (AID 1508630). The note with it: SH-SY5Y GLuc-SERCaMP (Gaussia luciferase released on ER calcium loss) secretion, thapsigargin, luminescence; series mostly up to 38.4 µM. An excerpt: Assay Provider: Brandon K. Harvey Ph.D.
National Institute on Drug Abuse, National Institutes of Health, Baltimore, MD
Endoplasmic reticulum (ER) dysregulation is associated with human pathologies including neurodegenerative, cardiovascular, muscular, and diabetic conditions. Maintenance of ER calcium is critical for functions of the ER and its depletion can lead to loss of ER resident proteins, in a process termed exodosis. Therapeutic compounds capable of attenuating the redistribution of ER proteins under pathological conditions may slow or stop disease progression. To identify such compounds, we performed a quantitative high-throughput screen (qHTS) using the SERCaMP assay, which monitors secretion of ER resident proteins triggered by calcium depletion.
SERCaMP was initially developed as a reporter of ER calcium homeostasis using a Gaussia luciferase with a modified signal peptide and carboxy-terminus (GLuc-SERCaMP), modifications that confer secretion of the reporter in response to ER calcium depletion (Henderson et al., 2014). The assay was used to screen 9,501 compounds, including a collection of drugs approved by the FDA (US), EMA (EU), NHI (Japan), and HC (Canada) regulatory agencies (Huang et al., 2011). Since the SERCaMP reporter reflects the exodosis phenomenon (Trychta et al., 2018a), compounds identified in the screen have the potential to prevent exodosis by different mechanisms such as stabilizing ER calcium or augmenting ERS retrieval.
1. Henderson, M.J., Wires, E.S., Trychta, K.A., Richie, C.T., and Harvey, B.K. (2014). SERCaMP: a carboxy-terminal protein modification that enables monitoring of ER calcium homeostasis. Mol Biol Cell 25, 2828-2839.
2. Huang, R., Southall, N., Wang, Y., Yasgar, A., Shinn, P., Jadhav, A., Nguyen, D.T., and Austin, C.P. (2011). The NCGC pharmaceutical collection: a comprehensive resource of clinically approved drugs enabling repurposing and chemical genomics. Sci Transl Med 3, 80ps16.
3. Trychta, K.A., Back, S., Henderson, M.J., and Harvey, B.K. (2018a). KDEL Receptors Are Differentially Regulated to Maintain the ER Proteome under Calcium Deficiency. Cell Rep 25, 1829-1840 e1826.
SEQUENCE No. (1, 2, 3, etc.); […] (e.g., Cells, Incubation, Reagent, etc.); VALUE and DESCRIPTION.
1; Reagent; 5 uL; 1000 SH-SY5Y cells per wells
3; Compound; 23 nL; Control inhibitor / compound library
5; Reagent; 100 nM; Thapsigargin
7; Reagent; 1 uL; 0.5x coelenterazine
8; Detection; Luminescence; ViewLux imaging system
NOTES (numbers refer to sequence above)
1; SH-SY5Y human neuroblastoma cells stably expressing GLuc-SERCaMP (SH-SY5Y-GLuc-ASARTDL) cells were seeded in 1,536 well white tissue culture treated plates (Corning, Cat# 7464) in DMEM-high glucose-sodium pyruvate (ThermoFisher Scientific, Cat #10569) supplemented with 10% bovine growth serum (Hyclone), 10 U/ml penicillin (Gibco), 10 ug/ml streptomycin (Gibco), and 20 mM HEPES.
2; Assay plates were incubated for 5 hour at 37C in a humidified incubator containing 5% CO2.
3; qHTS libraries (23 nl, final concentrations of 1.53 uM, 7.67 uM, 38.3 uM) or controls (neutral control: DMSO, positive control: dantrolene) were added using a Kalypsis pin-tool Robotic System equipped with 1536 pinheads.
4; Cells were then incubated for 16 hours at 37C, 5% CO2.
5; Thapsigargin was added at 100 nM to deplete ER calcium stores.
6; Cells were incubated for 4 hour (37 °C, 5% CO2)
7; Gaussia luciferase in the medium was measured by adding 1 ul of 0.5x coelenterazine (final concentration 0.07x) prepared in Gaussia Luciferase Glow Assay Buffer (Pierce), without addition of the Cell Lysis Buffer Reagent.
8; Luminescence was measured using a ViewLux […] CCD imaging system (Perkin Elmer) equipped with clear filters. […] The same controls were also used for the calculation of the Z' factor, a measure of assay quality control, as previously described (Zhang et al., 1999). […]
Turning to `NC(=O)C1CCCc2c1[nH]c1ccc(Cl)cc21` (stereo not given), the Potency result was “inactive”.
The same measure for `N#Cc1ccc(C(c2ccc(C#N)cc2)n2cncn2)cc1`: “inactive”.
For `O=C(O)[C@@H](c1ccc(OCc2ccc3ccccc3n2)cc1)C1CCCC1`, the Potency entry is “inactive”.
The same measure for `CNC[C@H](O)c1cccc(O)c1`: “inactive”; for `Cc1cnc(NC(=O)C2=C(O)c3ccccc3S(=O)(=O)N2C)s1`: “inactive”.
The same measure for `COc1ccc(COc2cc3oc(=O)c4cc(C(C)O)ccc4c3cc2OC)cc1` (stereo not given): “inactive”.
The same measure for `OCCn1cc(-c2cnc3nnn(Cc4ccc5ncccc5c4)c3n2)cn1`: “inactive”.
`CCCC(CCC)C(=O)O`: the Potency result is “inactive”.
The same measure for `Cc1cc(SCc2sc(-c3ccc(C(F)(F)F)cc3)nc2C)ccc1OCC(=O)O`: “inactive”; for `NS(=O)(=O)c1cc2c(cc1Cl)NC=NS2(=O)=O`: “inactive”; for `Cn1c(=O)c(F)c(Nc2ccc(I)cc2F)c2c(=O)n(C[C@@H](O)CO)cnc21`: “inactive”.
Next, `CCN(CC)CCCC(C)Nc1nc(C)cc(Nc2ccc3nc(C)cc(N)c3c2)n1` (stereo not given): “inactive”.
The same measure for `O=C1[C@H](Cc2ccc(O)cc2)N2C(=O)CCN(C(=O)NCc3ccccc3)[C@H]2CN1Cc1cccc2ccccc12`: “inactive”.
On to `CC(c1cc2ccccc2s1)N(O)C(N)=O` (stereo not given), for which the Potency result is “inactive”.
Next, `CC(=O)NC(C)c1ccc(Oc2ccc(OC(C)C)cc2)cc1` (stereo not given): “inactive”; `CC(C)(C)OC(=O)CN(Cc1ccc(Cl)cc1)Cc1ccc([N+](=O)[O-])s1`: “inactive”.
Next, `Cc1oncc1C(=O)Nc1ccc(C(F)(F)F)cc1`: “inactive”; `OC[C@H](Cc1ccccc1)Nc1nc(Oc2ccc3c(c2)CCC3)nc2c1ncn2Cc1ccc(-c2ccccc2)cc1`: “inactive”.
For `C[C@]1(c2nc3c(C(N)=O)cccc3[nH]2)CCCN1`, the Potency entry is “inactive”.
Next, `CCOc1cc(C(=O)Nc2ccc(Cl)c(-c3nc4ccccc4[nH]3)c2)cc(OCC)c1OCC`: “inactive”.
Next, `Oc1cccc(-c2nc(N3CCOCC3)c3oc4ncccc4c3n2)c1`: “inactive”.
Next, `COCC(=O)NCC=Cc1ccc2ncnc(Nc3ccc(Oc4ccc(C)nc4)c(C)c3)c2c1`: “inactive”.
Take `COc1c(Cl)cc2c([nH]c3cnccc32)c1NC(=O)c1cccnc1C`: the Potency result is “inactive”.
As to `O=C(NOC[C@H](O)CO)c1ccc(F)c(F)c1Nc1ccc(I)cc1F`, the Potency result is “inactive”.
On to `S=C(NCc1ccc2c(c1)OCO2)N1CCN(c2ncnc3c2oc2ccccc23)CC1`, for which the Potency entry is “inactive”.
Next, `Cc1c(CN2CCN(C(=O)C(C)C)CC2)sc2c(N3CCOCC3)nc(-c3cnc(N)nc3)nc12`: “inactive”; `O=c1[nH]c(-c2ccc(C(F)(F)F)cc2)nc2c1CSCC2`: “inactive”.
The same measure for `C[C@]12CCC(=O)C=C1CC[C@@H]1[C@@H]2[C@@H](O)C[C@@]2(C)[C@H]1CC[C@]2(O)C(=O)CO`: “inactive”; for `Oc1ccc(C2CNCCc3c2cc(O)c(O)c3Cl)cc1` (stereo not given): “inactive”; for `CNC(=O)c1ccccc1Sc1ccc2c(/C=C/c3ccccn3)n[nH]c2c1`: “inactive”.
Next, `Cc1cc([C@@H](C)Nc2ccccc2C(=O)O)c2nc(N3CCOCC3)cc(=O)n2c1`: “inactive”.
With `CC(C)NCC(O)COc1ccc(COCCOC(C)C)cc1` (stereo not given), the Potency result is “inactive”.
Next, `COCCNCCCn1c(C(=O)CF)c(-c2ccc(C)cc2)c2c(N)ncnc21`: “inactive”; `N[C@@H]1CONC1=O`: “inactive”; `OCCC#Cc1nc(-c2ccc(F)cc2)c(-c2ccncc2)n1CCCc1ccccc1`: “inactive”.
With `CCCc1nc2c(C)cc(-c3nc4ccccc4n3C)cc2n1Cc1ccc(-c2ccccc2C(=O)O)cc1`, the Potency entry was “inactive”.
The same measure for `C#Cc1cccc(Nc2ncnc3cc(OCCOC)c(OCCOC)cc23)c1`: “inactive”.
For the compound `CCOc1ccc(Cc2cc([C@@H]3O[C@H](CO)[C@@H](O)[C@H](O)[C@@H]3O)ccc2Cl)cc1`, the Potency entry was “inactive”.
Next, `Cc1ccccc1C(OCCN(C)C)c1ccccc1` (stereo not given): “inactive”; `Cc1cnc(Nc2ccc(OCCN3CCCC3)cc2)nc1Nc1cccc(S(=O)(=O)NC(C)(C)C)c1`: “inactive”.
